Hits are enriched below; roughly 0.38% of the tested compounds scored in any of these assays.
Rac1 wt GTP bind: human Rac1 wildtype GTP binding, inhibitors and activators; AID 757; GTP binding activity (% of control), % at 10 µM; P63000; GST-Rac1 beads, fluorescent GTP binding, flow cytometry; actives lie on both sides; 0 = cold GTP competed, 100 = untreated; actives 0.27% (n = 190,000);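 active means GTP binding activity at least 20 points away from the 100% control level, either lower or higher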
Rab2 wt GTP: changes GTP binding to wildtype dog Rab2A, up or down | GST-Rab2 wt beads, Bodipy-GTP binding, flow cytometry | P61105 | actives 0.19% (n = 190,000) | GTP binding activity, % at 10 µM | AID 760;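 active means GTP binding activity at least 20 points away from 100%, either lowered or raised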
Rab7 wt GTP bind: modulators of GTP binding to dog Rab7 wildtype GTPase | GST-Rab7 beads, fluorescent GTP binding, flow cytometry; actives lie on both sides; untreated = 100%, excess cold GTP = 0% | GTP binding activity (percent of control), % at 10 µM | actives 0.055% (n = 190,000) | AID 758;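 active means fluorescent GTP binding to Rab7 beads changed by at least 20 points from the 100% baseline, either direction, mostly lower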;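 further: median green fluorescence of bound Bodipy-FL-GTP per Rab7 bead population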
HRas wt GTP bind: modulators of GTP binding to human HRas wildtype; actives 0.14% (n = 190,000); GST-Ras wt beads, Bodipy-FL-GTP binding, flow cytometry; actives lie on both sides; P01112; AID 759; GTP binding activity, % at 10 µM;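 active means GTP binding activity at least 20% away from the 100% baseline, either lowered as inhibitor or raised as activator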
Target sequence (P01112 whole entry, looked up): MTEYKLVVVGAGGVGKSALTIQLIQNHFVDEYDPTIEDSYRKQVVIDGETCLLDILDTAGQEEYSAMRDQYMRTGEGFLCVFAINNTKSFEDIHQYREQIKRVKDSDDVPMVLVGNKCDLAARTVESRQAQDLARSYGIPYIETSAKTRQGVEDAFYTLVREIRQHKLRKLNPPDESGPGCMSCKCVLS
Cdc42 wt GTP: human Cdc42 wildtype GTP binding change, either direction. P60953. GST-Cdc42 beads, Bodipy-GTP binding, flow cytometry; actives lie on both sides. percent activity (GTP binding), % at 10 µM. actives 0.2% (n = 190,000). AID 761;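 active means percent activity GTP binding at least 20 points away from the 100% baseline, either down as inhibitor or up as activator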;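 further: median bead fluorescence of bound Bodipy-FL-GTP at 100 nM; below 100% means less GTP binding so inhibitor and above means activator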
Target sequence (P60953 whole entry, looked up): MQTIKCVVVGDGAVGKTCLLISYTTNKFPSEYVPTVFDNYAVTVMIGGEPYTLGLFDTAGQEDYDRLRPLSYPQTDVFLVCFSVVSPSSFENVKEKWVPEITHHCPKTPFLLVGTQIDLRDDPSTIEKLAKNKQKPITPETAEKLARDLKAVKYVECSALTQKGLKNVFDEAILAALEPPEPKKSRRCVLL
Rac1 mut GTP: alters GTP binding to activated mutant human Rac1 | P63000 | GST-Rac1 activated beads, fluorescent GTP binding, flow cytometry; actives lie on both sides; 100% means binding = to untreated wells | percent activity (GTP binding), % at 10 µM | actives 0.11% (n = 190,000);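 active means GTP binding at least 20 percentage points away from the 100% baseline, in either direction, so actives lie on both sides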
Large screens that a line does not name were inactive; [ ] = another dose, or the depositor's remark.

O=C(O)CSc1ccc2nnc(-c3cccnc3)n2n1	Rac1 wt GTP bind 78
COc1ccc(-c2cc(C(F)(F)F)n3nc(C(=O)O)cc3n2)cc1OC	Rac1 wt GTP bind 77
CC1=NN(c2ccc(Cl)c(C(=O)O)c2)C(=O)/C1=C\c1ccc(-c2ccc(C(=O)O)cc2)o1	none
O=C(COc1ccccc1)N/N=C/c1ccc2c(c1)OCO2	none
O=C(O)c1ccc(N2C(=O)/C(=C/c3ccc(-c4ccc([N+](=O)[O-])cc4)o3)C=C2c2ccccc2)cc1	Rac1 wt GTP bind 79.0, Cdc42 wt GTP 75.0, Rac1 mut GTP 79.0
Cc1cc2ncn(CCC(=O)NC3CCCC3)c2cc1C	none
COc1ccc2ccccc2c1/C=N/NC(=S)Nc1cc(S(=O)(=O)N2CCOCC2)ccc1N1CCOCC1	none
Cc1cc2ncn(CCC(=O)NC(C)(C)C)c2cc1C	Rac1 wt GTP bind 77
COc1cccc(-c2nnc3sc(-c4ccco4)nn23)c1	none
Cn1nc(C(F)(F)F)c(C(=O)Nc2ccc(F)cc2F)c1Sc1ccc(C(F)(F)F)cc1	none
Cc1nc(/C=C\C(=O)O)c2cc(C)oc2n1	none
COc1ccc(CCn2c(C)nc3c(c(=O)c4ccccc4n3C)c2=O)cc1	none
COc1ccc(Nc2nc(-c3c(C)nc4ncccn34)cs2)cc1	Rac1 wt GTP bind 65, Rab2 wt GTP 76, HRas wt GTP bind 77, Cdc42 wt GTP 76
CCNS(=O)(=O)c1ccc(CCC(=O)NCCC2=CCCCC2)cc1	none
COc1ccc(NC(=O)Cn2c(=O)n(-c3ccc(OC)cc3OC)c(=O)c3c(C)c(C)sc32)cc1	none
O=C(Nc1c(F)cccc1F)c1cnc(N2CCN(c3ccccn3)CC2)c2ccccc12	Rac1 wt GTP bind 131.0[activator]
Cc1cc2c(cc(C(=O)OCC(=O)NCc3cccs3)n2C(C)C)o1	none
Cn1cnnc1-c1cccc(NC(=O)c2cc(F)c(F)cc2Cl)c1	none
Cc1ccccc1-c1nnc(-c2ccc(Cl)cc2)o1	none
O=[N+]([O-])c1cc(Br)c(O)c(C=Nc2ccc(N3CCOCC3)cc2)c1	Cdc42 wt GTP 79
CCn1nc(C(=O)OCC(=O)c2cc(C)n(Cc3cccs3)c2C)c2ccccc2c1=O	Rac1 wt GTP bind 78, Rab2 wt GTP 76, Cdc42 wt GTP 77, Rac1 mut GTP 74
COCCNc1nc(=S)[nH]c2cc(OC)c(OC)cc12	Rac1 wt GTP bind 71, Rab2 wt GTP 69, Rab7 wt GTP bind 79, HRas wt GTP bind 71, Cdc42 wt GTP 68
Cc1ccccc1C(=O)Nc1cccc(C(=O)N/N=C/c2cc(Cl)cc([N+](=O)[O-])c2O)c1	Rab2 wt GTP 77.0, Cdc42 wt GTP 76.0, Rac1 mut GTP 74.0
Cc1ccc(O)c(C(=O)/C=C/c2ccc3c(c2)OCCO3)c1	none
Nc1nn2c(-c3ccccc3)cc(=O)[nH]c2c1N=Nc1ccc(Br)cc1	Rac1 wt GTP bind 76.0, Rab2 wt GTP 75.0, Cdc42 wt GTP 75.0, Rac1 mut GTP 76.0
N#Cc1c(C(F)(F)F)cc(-c2ccc(Cl)cc2)[nH]c1=O	Rac1 wt GTP bind 78, Rab7 wt GTP bind 78, Cdc42 wt GTP 76, Rac1 mut GTP 78
CN(Cc1ccccc1)c1ccc(C(=O)O)cc1[N+](=O)[O-]	none
CCOc1cccc(-c2nn3c(-c4ccco4)nnc3s2)c1	Rab2 wt GTP 78
CC(=O)NN1C(=O)/C(=C/c2ccc(C(C)C)cc2)SC1=S	none
C(=N\Nc1nn2cnnc2c2ccccc12)/c1ccco1	Rab2 wt GTP 72.0, HRas wt GTP bind 75.0, Cdc42 wt GTP 77.0
COc1cc(/C=N/Nc2nn3cnnc3c3ccccc23)ccc1O	Rac1 wt GTP bind 75.0, Rab2 wt GTP 72.0, HRas wt GTP bind 62.0, Cdc42 wt GTP 58.0, Rac1 mut GTP inconclusive
O=C(O)/C=C\C(=O)NCc1cccnc1	none
O=c1[nH]c(N/N=C\c2ccc3c(c2)OCO3)nc2ccccc12	Rac1 wt GTP bind 67, Rab2 wt GTP 77, HRas wt GTP bind 80, Cdc42 wt GTP 78
Cc1ccc(CNC(=O)C2=NNC(=O)CC2)cc1	none
O=[N+]([O-])c1cc(Cc2ccccc2)cc(C=Nc2ccc(N3CCOCC3)cc2)c1O	Rac1 wt GTP bind 75.0, Rab2 wt GTP 64.0, Rab7 wt GTP bind 71.0, HRas wt GTP bind 77.0, Cdc42 wt GTP 78.0, Rac1 mut GTP 62.0
CCOC(=O)c1c(NC(=O)/C=C/c2ccc3c(c2)OCO3)sc(C)c1C	none
COc1ccc(-c2nnc3sc(-c4ccco4)nn23)cc1OC	none
CC1(C)OC(=O)C(=Cc2ccc(-c3ccc(S(N)(=O)=O)cc3)o2)C(=O)O1	none
Cc1ccc(C)c(OCCn2cc(/C=C(\C#N)C(=O)NCc3ccco3)c3ccccc32)c1	none
CS(=O)(=O)Nc1ccccc1C(=O)O	none
O=C1c2ccccc2-c2onc3ccc(Oc4ccccc4)c1c23	Rac1 wt GTP bind 79, Rab2 wt GTP 79, Cdc42 wt GTP 78, Rac1 mut GTP 68
CC1CCN(C(=O)/C(=C\c2cccs2)NC(=O)c2ccccc2)CC1	none
COc1ccc(/C=N/NC(=S)Nc2cc(S(=O)(=O)N3CCOCC3)ccc2N2CCOCC2)cc1O	Rac1 wt GTP bind 136[activator]
Cn1c(=O)c2c(nc(N/N=C/c3ccco3)n2C)n(C)c1=O	Rac1 wt GTP bind 74
O=C(N/N=C/c1ccc2nccnc2c1)c1cccc([N+](=O)[O-])c1	Rac1 wt GTP bind 77
O=C(NC1CCCCC1)c1noc2c1CCCCC2	Rac1 wt GTP bind 120.0[activator]
COc1cc(NS(=O)(=O)c2ccc(Nc3nc(-c4ccccc4)cs3)cc2)nc(OC)n1	Rac1 wt GTP bind 73.0, Rab2 wt GTP 77.0, HRas wt GTP bind 79.0, Cdc42 wt GTP 71.0
N/C(=N\OC(=O)COc1cc(Cl)c(Cl)cc1Cl)c1ccccn1	none
Cc1ccc(-c2nn(-c3cc(N4CCNCC4)ccc3[N+](=O)[O-])c(=O)c3ccccc23)cc1	none
O=C(C#Cc1ccccc1)c1cccc([N+](=O)[O-])c1	Cdc42 wt GTP 74.0, Rac1 mut GTP 71.0
CCN(CC)C(=O)CC(c1ccc(F)cc1)c1ccc(OC(C)C)cc1 (configuration not stated)	none
COC(=O)c1cc2nc(-c3ccc(OC)c(OC)c3)cc(C(F)(F)F)n2n1	none
COc1ccc(OCc2nc3c4cc(OC)c(OC)cc4nc(=S)n3[nH]2)cc1	Rac1 wt GTP bind 77
COc1cc(/C=N/NC(=O)CCN2CCN(c3ccccc3)CC2)cc(OC)c1OC	Rac1 wt GTP bind 79.0
CCOc1ccc(-c2nc[nH]c2[N+](=O)[O-])cc1	none
COc1ccc(C)cc1NC(=O)c1cc2c(CO)cnc(C)c2oc1=N	none
O=C(NCC1CCCO1)c1cccc(S(=O)(=O)NCc2ccccc2)c1 (configuration not stated)	none
CCCn1c(C)cc(C(=O)CSc2nc3nc(C)cc(C)n3n2)c1C	none
O=C(Nc1ccc2nc(-c3cccs3)[nH]c2c1)c1cccs1	Rac1 wt GTP bind 76, Rab2 wt GTP 77, HRas wt GTP bind 75, Cdc42 wt GTP 75
